# Test results from PubChem BioAssay (NCATS).
# Unmarked numbers belong to inactive results. Results filed as inconclusive are left out. Where a call stands in place of a potency, no number is given. Activity calls are given as the source filed them. Unless noted, the call rests on the fitted dose curve; in most records, active means well fitted curve in the direction sought with a large enough effect; inconclusive means small, poorly fitted or top-dose-only effect, or another doubt; inactive means no such curve, though single readings can be large; an effect the other way counts as inactive or inconclusive.
# Key:
# [1] = target: DNA repair nuclease/redox regulator APEX1 (Homo sapiens) (UniProt P27695); assay: qHTS Validation Assay for Inhibitors of the Human Apurinic/apyrimidinic Endonuclease 1 (APE1) (AID 1705;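 further: TAMRA fluorescence gain over two minutes as APE1 cuts a quenched THF abasic duplex; series mostly up to about 57 µM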)
# Method in brief: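 qHTS, 1536-well. APE1 + cpd 15 min RT → 50 nM TAMRA/BHQ-2 THF-abasic dsDNA substrate → kinetic fluorescence, 3 reads/60 s; delta(read3−read1) = reaction progress. No-enzyme buffer = negative control.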
# [2] = qHTS for differential inhibitors of proliferation of Plasmodium falciparum line 7G8 (AID 1815);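 further: potency means the concentration at half of the fitted maximal effect; parasite growth measured after three days of incubation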
# [3] = qHTS for differential inhibitors of proliferation of Plasmodium falciparum line GB4 (AID 1816); conditions: Potency: Plasmodium falciparum GB4 proliferation inhibition;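 further: potency means the concentration at half of the fitted maximal effect; parasite growth measured after 72 h incubation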
# [4] = qHTS for differential inhibitors of proliferation of Plasmodium falciparum line 3D7 (AID 1876); further: potency means the concentration at half of the fitted maximal effect
# [5] = qHTS for differential inhibitors of proliferation of Plasmodium falciparum line D10 (AID 1877);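 further: potency means the concentration at half of the fitted maximal effect; parasites grown with compound for 72 h before DNA staining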
# [6] = qHTS for differential inhibitors of proliferation of Plasmodium falciparum line W2 (AID 1883); conditions: Potency: Plasmodium falciparum W2 proliferation inhibition;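 further: potency means the concentration at half of the fitted maximal effect; parasites grown with compound for 72 h before lysis and staining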
# [7] = qHTS for differential inhibitors of proliferation of Plasmodium falciparum line HB3 (AID 1886); conditions: Potency: Plasmodium falciparum HB3 proliferation inhibition;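 further: potency means the concentration at half of the fitted maximal effect; parasites grown with compound for 72 h before SYBR Green readout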
# [8] = target: ATP-dependent DNA helicase Q1 (Homo sapiens) (UniProt P46063); assay: qHTS Validation Assay for Inhibitors of RecQ-Like Dna Helicase 1 (RECQ1) (AID 2353)
# Method in brief: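 RECQ1T1 50 nM; forked duplex (20 bp + 30-nt ss tails) 200 nM, ATP 2 mM final; pH 8.0, 2 mM MgCl2, 2.5 ug/ml poly(dI-dC); 15 min compound preincubation; discontinuous kinetic read over 2 h at RT.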
# [9] = Quantitative high throughput screen for delayed death inhibitors of the malarial parasite plastid, 96 hour incubation (AID 488745); further: series mostly up to about 29 µM; nearly all actives have a fitted effect of over 70% in size
# Method in brief: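 Decreased firefly luciferase luminescence indicates inhibited growth of reporter-integrated P. falciparum after two generations (96 h, 37 C, 5% CO2). Infected erythrocytes at 0.1% parasitemia, 2% hematocrit, in Albumax-supplemented RPMI 1640.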
# [10] = Quantitative high throughput screen for delayed death inhibitors of the malarial parasite plastid, 48 hour incubation (AID 488752); further: potency means the concentration at half of the fitted maximal effect; nearly all actives have a fitted effect of over 65% in size
# Method in brief: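 One-generation (48 h) growth assay: a decrease in luciferase signal from an integrated reporter in P. falciparum-infected red cells (0.1% parasitemia, 2% hematocrit) after compound exposure at 37 C indicates parasite inhibition.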
# [11] = target: M-phase phosphoprotein 8 (Homo sapiens) (UniProt Q99549); assay: qHTS Validation Assay for Inhibitors for MPP8 Chromodomain Interactions with Methylated Histone Tails (AID 488949);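 further: 50 nM MPP8 with 50 nM peptide preformed then compounds added for 30 min; AlphaScreen signal from MPP8 chromodomain bound to biotinylated H3K9me3 peptide; top concentration of the series differs between compounds; nearly all actives have a fitted effect of over 55% in size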
# Method in brief: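 50 nM MPP8 + 50 nM b-H3K9me3 peptide, PBS pH 7.4/0.01% Tween-20, 30 min RT; + cpd 30 min RT; + AlphaScreen donor/Ni-chelate acceptor beads 10 ug/mL final, 30 min dark; luminescence read.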
# [12] = target: Transient receptor potential cation channel subfamily V member 1 (Homo sapiens) (UniProt Q8NER1); assay: HTS Assay for Compounds that Act as Enhancers of the Vanilloid Receptor 1 (AID 488979)
# Method in brief: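 TRPV1-expressing cells loaded with Fluo-8 calcium dye; compounds added and calcium influx read kinetically for 3 min (agonist phase), then capsaicin at EC20 added and read 2 min more for enhancement. Fluorescence ex 480/em 520 nm.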
# [13] = target: Thyrotropin receptor (Homo sapiens) (UniProt P16473); assay: qHTS Assay for Antagonists of the Thyroid Stimulating Hormone Receptor (AID 488980); further: series mostly up to about 58 µM
# Method in brief: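 Readout is cAMP by HTRF competition between cellular cAMP and cAMP-d2 for a cryptate-labelled antibody. Antagonism was assessed in TSHR-transfected HEK293 cells stimulated with 4 nM TSH (EC80, final) in the presence of RO 20-1724.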
# [14] = target: Galactokinase (Homo sapiens) (UniProt P51570); assay: qHTS Validation Assay for Inhibitors of Human Galactokinase (GALK) (AID 493189)
# Method in brief: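 5 nM GALK / 100 uM galactose / 35 uM ATP, 20 mM HEPES pH8.0, 5 mM MgCl2, 60 mM NaCl, 1 mM DTT, 0.01% BSA (final). RT 1 h; Kinase-Glo Plus luminescence.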
# [15] = target: Cytochrome P450 1A2 (Homo sapiens) (UniProt P05177); assay: p450-cyp1a2 (AID 410; calls by dose curve; further: potency means the concentration at half of the fitted maximal effect)
# Method in brief: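 Luminescent demethylation readout: Luciferin-ME (100uM, equal to Km) turned over by 20nM CYP1A2 for 60 min at room temperature after NADPH regeneration addition, following 10 min compound preincubation. Normalization used 57 uM furafylline as full inhibition.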
# [16] = Stat Signaling Pathway (AID 446; active means well fitted curve in either direction with a large enough effect, not every such curve was filed as active;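 further: ME-180 cervical cancer cells given 40 pM IL-6 alongside compound; SIE-controlled beta-lactamase reporter measured as 460/530 nm FRET emission ratio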)
# Method in brief: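 Overnight-plated ME-180 cells bearing a STAT Inducible Element beta-lactamase reporter; 5 h co-exposure to compound and 40 pM IL-6; values normalized to 300 pM IL-6 and 125 nM JAK inhibitor controls.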
# [17] = target: Glucocorticoid receptor (Homo sapiens) (UniProt P04150); assay: GR-GFP Redistribution (AID 450;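 active means compounds whose dose series gives a full or clear partial fitted curve of increased nuclear translocation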; further: potency means the concentration at half of the fitted maximal effect); conditions: U2OS GR-GFP nuclear translocation, laser cytometry, 2 h
# [18] = target: Glucocorticoid receptor (Homo sapiens) (UniProt P04150); assay: GR-EFC Redistribution (AID 451; calls by dose curve; further: potency means the concentration at half of the fitted maximal effect); conditions: CHO-K1 GR-EFC translocation, beta-gal luminescence, 2 h
# Method in brief: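 CHO-K1 cells stably expressing nuclear-localized β-gal enzyme acceptor and GR fused C-terminally to the enzyme donor fragment; ligand-driven nuclear translocation restores β-gal by complementation. Compounds titrated up to 46 uM final, 2 h at 37 °C; luminescence read.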
# [19] = target: 3',5'-cyclic-AMP phosphodiesterase 4B (Homo sapiens) (UniProt Q07343); assay: qHTS Assay for Inhibitors of PDE-IV (AID 607; active means well fitted activation curve with a large enough effect in the main read-out, with a control signal flat, not every such curve was filed as active)
# Method in brief: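 Live HEK293 cells with a modified cyclic nucleotide-gated (CNG) channel report intracellular cAMP via membrane-potential dye fluorescence (ex 535/em 590 nm). Endogenous PDE-IV was targeted. Compounds were tested at up to 22.9 uM final; RO 20-1724 100 uM served as control.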
# [20] = target: Guanine nucleotide-binding protein G(i) subunit alpha-1 (Homo sapiens) (UniProt P63096); assay: qHTS Assay for Inhibitors of RGS12 GoLoco Motif Activity (Green Fluorophore) (AID 879);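 further: negative values mean loss of peptide binding seen as reduced polarization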
# Method in brief: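 A drop in FITC polarization marked displacement of the FITC-tagged RGS12 GoLoco peptide (10 nM) from Gαi1 (50 nM). Compounds were incubated 10 min at room temperature in Tris pH 7.5 buffer containing 150 mM NaCl, 0.1 mM GDP and 0.05% NP40; unlabeled peptide titration served as control.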
# [21] = target: Cytochrome P450 3A4 (Homo sapiens) (UniProt P08684); assay: qHTS Assay for Activators of Cytochrome P450 3A4 (AID 885); further: nearly all actives have a fitted effect of over 65% in size
# Method in brief: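 Using 20nM recombinant human CYP3A4 in potassium phosphate (200mM), substrate Luciferin-PPXE at 25uM, luminescent luciferin detection followed a 60-min RT NADPH reaction; data scaled to 57 uM ketoconazole.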
# [22] = qHTS Assay for Identification of Small Molecule Antagonists for Thrombopoietin (TPO) Signaling Pathway (AID 918); conditions: TPO-dependent cell signaling reporter, antagonist mode; further: potency means the concentration at half of the fitted maximal effect; nearly all actives have a fitted effect of over 60% in size
# Method in brief: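 Inhibition read as reduced luciferase luminescence after 24 h at 37 C in IL-3-deprived Ba/F3 cells carrying human TPO receptor and GPIIb-promoter reporter, stimulated with 26 pM TPO (final, its EC50) alongside compound.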
# [23] = target: Pyruvate kinase (Leishmania mexicana) (UniProt Q27686); assay: qHTS Validation Assay for Inhibitors of Leishmania Mexicana Pyruvate Kinase (AID 945)
# Method in brief: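 LmPYK E451W 0.2 nM; 0.5 mM PEP, 0.1 mM ADP, 7 mM MgCl2, 50 mM KCl, imidazole pH 7.2, 0.01% Tween 20, 0.05% BSA; 1 h RT; PKLight luminescence; DMSO-normalized.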
# [24] = target: Pyruvate kinase PKM (Homo sapiens) (UniProt P14618); assay: qHTS Assay for Activators of Human Muscle Pyruvate Kinase (AID 954; active means well fitted curve in the direction sought with a large enough effect, not every such curve was filed as active)
# Method in brief: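 Screening used highly purified human pyruvate kinase M2 under submaximal activity, with PEP at its Km and ADP below Km. After an hour at room temperature, ATP was read by luciferase luminescence.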
# [25] = target: Alpha-galactosidase A (Homo sapiens) (UniProt P06280); assay: Counterscreen for Glucocerebrosidase Inhibitors: qHTS Assay for Human alpha-Galactosidase at pH 4.5 (AID 992)
# Method in brief: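 Each compound is preincubated briefly with 2 nM enzyme before substrate addition (80 uM); plates then sit 20 min at ambient temperature, are quenched with 1M NaOH/1M glycine, and read fluorometrically.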
# [26] = target: alpha-glucosidase (Oryza sativa, rice) (UniProt Q653V4); assay: Counterscreen for Glucocerebrosidase Inhibitors: qHTS Assay for Rice alpha-Glucosidase at pH 5.0 (AID 997)
# Method in brief: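 Endpoint fluorogenic assay at pH 5.0: compounds (0.7 nM to 77 uM) titrated against 4 nM rice enzyme and 400 uM 4-MU-alpha-glucoside for 20 min at room temperature; NaOH/glycine stop, read ex 365/em 440 nm, Hill-fitted AC50.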
# [27] = Counterscreen for APE1 Inhibitors: Fluorescent Dye Displacement Validation Assay (AID 1707)
# Method in brief: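 Loss of Thiazole Orange fluorescence marks promiscuous DNA binders. The dye (250 nM) is mixed with 50 nM abasic-site dsDNA in pH7.5 Tris buffer containing MgCl2, then compounds are added and emission is read once.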
# [28] = target: Thyrotropin-releasing hormone receptor (Homo sapiens) (UniProt P34981); assay: qHTS for Small Molecule Agonists and Allosteric Enhancers of Human TRH Receptor: Validation Screen for Agonists (AID 493127;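 active means calcium activation more than 3 SD above the typical response in the agonist read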;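 further: intracellular calcium rise by fluo-8 fluorescence before TRH EC20 addition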); conditions: TRH receptor agonist cell assay; at 2 µM; active compounds read high
# Method in brief: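 Compound-evoked intracellular calcium release in fluo-8-loaded TRHR cells, read kinetically on FDSS (Ex 480/Em 530, 1 s/cycle) after 23 nL pintool transfer. Agonist phase preceded 10 nM TRH EC20 addition.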
# [29] = target: Voltage-gated inwardly rectifying potassium channel KCNH2 (Homo sapiens) (UniProt Q12809); assay: qHTS Assay for Small Molecule Inhibitors of the Human hERG Channel Activity (AID 588834);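 further: potency means the concentration at half of the fitted maximal effect; lower thallium flux fluorescence means stronger hERG block; nearly all actives have a fitted effect of over 50% in size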
# Method in brief: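 Step 1: BacMam hERG transduction of U2OS, 4 hrs RT. Step 2: overnight 37 °C, plate 2000 cells/well, 4 hr. Step 3: FluxOR load, compound 10 min, stimulate, read fluorescence.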
# Chain of Thyrotropin receptor (Homo sapiens) (P16473 whole entry, looked up): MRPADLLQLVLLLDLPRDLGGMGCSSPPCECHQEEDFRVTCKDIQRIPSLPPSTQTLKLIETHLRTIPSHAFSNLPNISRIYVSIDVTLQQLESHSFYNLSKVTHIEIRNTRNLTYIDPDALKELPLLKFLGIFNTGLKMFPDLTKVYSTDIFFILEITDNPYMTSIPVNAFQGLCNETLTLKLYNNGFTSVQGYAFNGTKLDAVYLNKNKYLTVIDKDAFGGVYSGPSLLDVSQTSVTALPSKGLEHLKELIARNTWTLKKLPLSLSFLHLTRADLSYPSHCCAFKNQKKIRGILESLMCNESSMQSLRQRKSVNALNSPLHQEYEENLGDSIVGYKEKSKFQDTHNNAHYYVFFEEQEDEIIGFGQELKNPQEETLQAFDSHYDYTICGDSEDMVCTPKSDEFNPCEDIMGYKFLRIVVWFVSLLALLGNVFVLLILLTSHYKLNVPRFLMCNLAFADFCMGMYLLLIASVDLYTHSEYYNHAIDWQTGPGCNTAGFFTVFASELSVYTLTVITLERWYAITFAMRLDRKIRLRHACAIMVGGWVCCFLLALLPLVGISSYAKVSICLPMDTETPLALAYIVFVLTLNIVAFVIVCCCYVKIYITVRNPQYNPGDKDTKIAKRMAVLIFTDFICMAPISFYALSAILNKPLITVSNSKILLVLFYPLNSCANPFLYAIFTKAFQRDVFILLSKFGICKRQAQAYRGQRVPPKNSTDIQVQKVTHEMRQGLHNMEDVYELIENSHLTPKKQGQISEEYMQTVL
# Chain of Glucocorticoid receptor (Homo sapiens) (P04150 whole entry, looked up, the tested form may be a part): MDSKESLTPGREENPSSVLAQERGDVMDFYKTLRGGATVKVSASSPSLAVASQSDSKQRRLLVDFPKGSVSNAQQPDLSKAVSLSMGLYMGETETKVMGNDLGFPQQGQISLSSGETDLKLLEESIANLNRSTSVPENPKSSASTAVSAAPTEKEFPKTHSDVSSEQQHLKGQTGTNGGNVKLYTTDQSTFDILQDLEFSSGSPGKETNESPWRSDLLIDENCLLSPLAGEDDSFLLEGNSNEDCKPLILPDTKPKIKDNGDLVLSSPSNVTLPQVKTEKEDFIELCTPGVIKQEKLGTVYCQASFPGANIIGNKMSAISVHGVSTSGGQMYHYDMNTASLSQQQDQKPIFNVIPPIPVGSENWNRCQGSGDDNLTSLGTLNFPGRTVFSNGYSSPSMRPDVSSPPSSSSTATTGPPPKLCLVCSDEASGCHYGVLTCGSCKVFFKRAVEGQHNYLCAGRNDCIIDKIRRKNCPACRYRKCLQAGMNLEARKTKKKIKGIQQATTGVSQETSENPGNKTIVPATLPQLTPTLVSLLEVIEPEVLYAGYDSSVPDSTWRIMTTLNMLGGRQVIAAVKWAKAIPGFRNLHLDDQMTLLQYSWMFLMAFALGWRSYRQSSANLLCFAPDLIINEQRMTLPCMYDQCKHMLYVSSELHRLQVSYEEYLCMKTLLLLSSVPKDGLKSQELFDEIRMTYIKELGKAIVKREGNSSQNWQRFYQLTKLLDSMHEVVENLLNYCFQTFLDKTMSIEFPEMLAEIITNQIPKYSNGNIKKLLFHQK
# Chain of Galactokinase (Homo sapiens) (P51570 whole entry, looked up): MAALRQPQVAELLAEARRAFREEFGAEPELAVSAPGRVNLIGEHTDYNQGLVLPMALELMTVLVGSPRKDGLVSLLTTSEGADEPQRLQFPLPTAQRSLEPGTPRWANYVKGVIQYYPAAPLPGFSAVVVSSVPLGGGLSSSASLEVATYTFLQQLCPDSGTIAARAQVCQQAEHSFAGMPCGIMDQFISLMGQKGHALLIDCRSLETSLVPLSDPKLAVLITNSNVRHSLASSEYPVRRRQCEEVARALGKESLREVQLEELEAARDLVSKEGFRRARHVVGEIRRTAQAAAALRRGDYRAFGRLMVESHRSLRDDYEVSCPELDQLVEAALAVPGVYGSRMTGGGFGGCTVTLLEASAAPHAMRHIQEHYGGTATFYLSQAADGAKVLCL
# Chain of ATP-dependent DNA helicase Q1 (Homo sapiens) (P46063 whole entry, looked up): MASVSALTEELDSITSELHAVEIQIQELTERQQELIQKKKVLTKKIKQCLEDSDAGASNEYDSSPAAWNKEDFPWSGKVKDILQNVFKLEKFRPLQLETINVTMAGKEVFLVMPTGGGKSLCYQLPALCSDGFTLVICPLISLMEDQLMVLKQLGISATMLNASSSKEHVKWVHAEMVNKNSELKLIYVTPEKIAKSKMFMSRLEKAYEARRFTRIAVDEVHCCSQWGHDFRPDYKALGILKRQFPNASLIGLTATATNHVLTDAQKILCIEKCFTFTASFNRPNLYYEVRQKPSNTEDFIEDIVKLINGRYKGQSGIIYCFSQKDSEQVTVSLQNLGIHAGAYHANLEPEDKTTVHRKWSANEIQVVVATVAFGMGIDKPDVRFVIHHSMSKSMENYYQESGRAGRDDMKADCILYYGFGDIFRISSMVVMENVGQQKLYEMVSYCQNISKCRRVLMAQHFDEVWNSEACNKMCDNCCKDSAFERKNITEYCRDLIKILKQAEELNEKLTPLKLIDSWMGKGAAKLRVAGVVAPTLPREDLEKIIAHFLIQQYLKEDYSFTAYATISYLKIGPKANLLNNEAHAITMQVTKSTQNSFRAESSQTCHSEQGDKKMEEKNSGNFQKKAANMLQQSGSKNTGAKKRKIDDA
# Chain of Transient receptor potential cation channel subfamily V member 1 (Homo sapiens) (Q8NER1 whole entry, looked up): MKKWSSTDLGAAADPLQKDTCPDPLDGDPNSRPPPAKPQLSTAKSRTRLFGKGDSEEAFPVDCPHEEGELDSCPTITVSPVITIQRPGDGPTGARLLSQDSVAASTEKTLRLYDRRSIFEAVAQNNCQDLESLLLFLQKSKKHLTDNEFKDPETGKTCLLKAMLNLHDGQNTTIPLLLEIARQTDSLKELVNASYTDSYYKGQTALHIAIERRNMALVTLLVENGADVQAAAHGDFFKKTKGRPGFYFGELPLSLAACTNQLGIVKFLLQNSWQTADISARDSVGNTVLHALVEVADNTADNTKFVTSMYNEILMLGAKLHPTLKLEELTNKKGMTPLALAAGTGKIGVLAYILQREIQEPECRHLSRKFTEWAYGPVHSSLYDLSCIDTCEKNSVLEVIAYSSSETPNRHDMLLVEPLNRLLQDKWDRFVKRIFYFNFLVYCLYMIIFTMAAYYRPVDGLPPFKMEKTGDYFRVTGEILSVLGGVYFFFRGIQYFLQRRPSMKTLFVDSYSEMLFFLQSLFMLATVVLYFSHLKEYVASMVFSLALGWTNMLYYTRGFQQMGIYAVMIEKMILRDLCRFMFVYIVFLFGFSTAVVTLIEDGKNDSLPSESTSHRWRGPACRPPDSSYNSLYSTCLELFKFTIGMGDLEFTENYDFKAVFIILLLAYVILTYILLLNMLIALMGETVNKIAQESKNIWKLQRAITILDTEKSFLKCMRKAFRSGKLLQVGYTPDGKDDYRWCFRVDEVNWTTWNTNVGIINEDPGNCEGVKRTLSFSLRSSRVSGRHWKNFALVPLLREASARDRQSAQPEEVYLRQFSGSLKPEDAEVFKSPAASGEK
# Chain of M-phase phosphoprotein 8 (Homo sapiens) (Q99549 whole entry, looked up): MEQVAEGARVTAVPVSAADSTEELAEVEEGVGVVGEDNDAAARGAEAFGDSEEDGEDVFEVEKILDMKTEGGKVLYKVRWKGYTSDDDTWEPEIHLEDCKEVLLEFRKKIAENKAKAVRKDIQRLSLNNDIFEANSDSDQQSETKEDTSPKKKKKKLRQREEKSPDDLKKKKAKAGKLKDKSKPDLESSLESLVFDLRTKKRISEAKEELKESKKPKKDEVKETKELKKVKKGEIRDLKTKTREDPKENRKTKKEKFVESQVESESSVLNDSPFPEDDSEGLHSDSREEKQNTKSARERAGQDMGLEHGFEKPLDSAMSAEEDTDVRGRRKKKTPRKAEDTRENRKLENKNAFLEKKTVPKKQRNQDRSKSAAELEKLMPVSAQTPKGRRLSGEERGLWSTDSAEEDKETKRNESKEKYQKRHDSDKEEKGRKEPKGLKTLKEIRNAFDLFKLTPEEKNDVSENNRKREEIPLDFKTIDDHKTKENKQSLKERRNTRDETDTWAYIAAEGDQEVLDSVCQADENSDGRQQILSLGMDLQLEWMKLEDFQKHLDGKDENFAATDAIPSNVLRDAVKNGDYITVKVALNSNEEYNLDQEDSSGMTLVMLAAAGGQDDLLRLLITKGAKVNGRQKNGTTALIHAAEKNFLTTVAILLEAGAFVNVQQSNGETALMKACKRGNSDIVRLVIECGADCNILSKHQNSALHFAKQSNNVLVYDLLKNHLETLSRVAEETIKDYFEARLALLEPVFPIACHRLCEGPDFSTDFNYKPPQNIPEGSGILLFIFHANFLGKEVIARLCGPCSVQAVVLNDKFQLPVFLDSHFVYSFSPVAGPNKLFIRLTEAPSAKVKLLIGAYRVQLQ
# Chain of DNA repair nuclease/redox regulator APEX1 (Homo sapiens) (P27695 whole entry, looked up): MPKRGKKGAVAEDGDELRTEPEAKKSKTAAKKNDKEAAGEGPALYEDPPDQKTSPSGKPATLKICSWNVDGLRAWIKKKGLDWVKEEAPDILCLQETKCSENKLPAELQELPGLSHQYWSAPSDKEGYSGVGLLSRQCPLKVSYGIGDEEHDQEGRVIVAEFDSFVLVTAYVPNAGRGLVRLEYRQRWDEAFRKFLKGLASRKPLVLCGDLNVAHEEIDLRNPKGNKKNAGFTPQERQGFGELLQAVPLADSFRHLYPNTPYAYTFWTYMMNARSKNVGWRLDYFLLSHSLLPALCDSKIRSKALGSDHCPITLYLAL
# Chain of Alpha-galactosidase A (Homo sapiens) (P06280 whole entry, looked up): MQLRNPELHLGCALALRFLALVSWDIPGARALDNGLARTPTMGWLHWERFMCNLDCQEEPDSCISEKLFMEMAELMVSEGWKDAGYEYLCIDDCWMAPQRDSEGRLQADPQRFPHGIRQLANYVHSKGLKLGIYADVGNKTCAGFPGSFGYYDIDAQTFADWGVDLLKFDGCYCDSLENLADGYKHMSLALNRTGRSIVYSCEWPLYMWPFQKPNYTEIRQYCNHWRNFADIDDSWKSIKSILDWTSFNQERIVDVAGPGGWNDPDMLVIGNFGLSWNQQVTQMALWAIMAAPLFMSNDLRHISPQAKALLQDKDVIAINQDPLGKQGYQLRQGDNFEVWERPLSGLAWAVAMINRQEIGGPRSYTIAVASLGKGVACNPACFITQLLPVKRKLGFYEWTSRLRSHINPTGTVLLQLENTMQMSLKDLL
smiles,measurement,setting,value
CC(=O)O[C@]1(C(C)=O)CC[C@H]2C3C=C(Cl)C4=CC(=O)[C@@H]5C[C@H]5[C@]4(C)C3CC[C@@]21C (stereo not given in full),Potency,[1],inactive
same,Potency,[2],12.6 µM (active)
same,Potency,[3],10 µM (active)
same,Potency,[4],8.91 µM (active)
same,Potency,[5],14.1 µM (active)
same,Potency,[6],8.91 µM (active)
same,Potency,[7],12.6 µM (active)
same,outcome,[8],inactive
same,Potency,[9],inactive
same,Potency,[10],9.28 µM (active)
same,Potency,[11],inactive
same,outcome,[12],inactive
same,outcome,[13],inactive
same,outcome,[14],inactive
N#Cc1c(-c2ccccc2)no[n+]1[O-],Potency,[15],0.398 µM (active)
same,outcome,[16],inactive
same,Potency,[17],> 46 µM
same,Potency,[18],> 46 µM
same,Potency,[19],inactive
same,Potency,[20],inactive
same,outcome,[21],inactive
same,Potency,[22],3.98 µM (active)
same,outcome,[23],inactive
same,outcome,[24],inactive
same,outcome,[25],inactive
same,outcome,[26],inactive
same,Potency,[1],inactive
same,outcome,[27],inactive
same,Potency,[2],10 µM (active)
same,Potency,[3],12.6 µM (active)
same,Potency,[5],14.1 µM (active)
same,Potency,[6],10 µM (active)
same,Potency,[7],11.2 µM (active)
same,outcome,[8],inactive
same,Potency,[11],inactive
same,outcome,[12],inactive
same,outcome,[13],inactive
same,activation,[28],0.688%
same,outcome,[14],inactive
same,Potency,[29],5.01 µM (active)
